From PubChem BioAssay (NCATS)
Results filed as inconclusive are left out. Entries that show only a call come without a potency. Values without a mark were called inactive. Activity calls are given as the source filed them. The call rests on the fitted dose curve; in most records, active means well fitted inhibition curve with a large enough effect; inconclusive means small, poorly fitted or top-dose-only effect; inactive means no such curve, though single readings can be large or run the other way.

Each molecule was assayed on Zika virus NS2B-NS3 protease (unlinked complex) (assay: Primary screen GU Rhodamine qHTS for Zika virus inhibitors: Unlinked NS2B-NS3 protease assay (AID 1347159; further: nearly all actives have a fitted effect of over 60% in size)). Conditions: Recombinant ZIKV NS2B-NS3 protease, Rhodamine110 substrate fluorescence; series mostly up to 107 µM.
Outline: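 Buffer 10 mM Tris-HCl pH 8.0, 0.01% Tween 20. Unlinked protease 25 nM; compound preincubation 15 min, RT, protected from light. Substrate Rhod110, 1.5 microM; ~15% conversion in 15 min.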

Compound	Potency	activity change, negative = inhibition
Cc1occc1C(=O)n1ccnc1	inactive	–
CC(=O)NCC1CN(c2ccc(-c3ccc(CNCc4cn[nH]n4)cc3)c(F)c2)C(=O)O1 (centres undefined)	inactive	–
O=C(CCc1ccccc1)c1c(O)c([C@@H]2O[C@H](CO)[C@@H](O)[C@H](O)[C@H]2O)c(O)c([C@@H]2O[C@H](CO)[C@@H](O)[C@H](O)[C@H]2O)c1O	inactive	–
Cc1cc(Cn2cnc3c2CC(C(=O)O)N(C(=O)C(c2ccccc2)c2ccccc2)C3)ccc1N(C)C (centres undefined)	inactive	–
Cc1ccccc1N1CCN(S(=O)(=O)C[C@]23CC[C@H](C[C@@H]2NC(=O)[C@@H](N)CCS(C)(=O)=O)C3(C)C)CC1	inactive	–
NC(=O)NCCCC(NC(=O)Cc1ccccc1)C(=O)O (centres undefined)	inactive	–
CC(C)/C=C1/NC(=O)C(C(C)C)n2c1nc1c(O)cccc1c2=O (centres undefined)	inactive	–
CCC(C)C(N)C(=O)NCCN1CCOCC1 (centres undefined)	inactive	–
O=C(C[C@@H]1C(C(=O)O)=CO[C@@H](O[C@@H]2O[C@H](CO)[C@@H](O)[C@H](O)[C@H]2O)/C1=C\CO)OCCc1ccc(O)c(O)c1	inactive	–
OCC1OC(Oc2cc(O)cc(/C=C/c3ccc(OC4OC(CO)C(O)C(O)C4O)cc3O)c2)C(O)C(O)C1O (centres undefined)	inactive	–
O=[N+]([O-])c1cc(Cl)ccc1S(=O)(=O)N1CCN(Cc2ccccc2)CC1	inactive	–
C/C=C(\C)C(=O)OC1C(C)C2(O)C3C=C(C)C(=O)C3CC(CO)=CC2C2C(C)(C)C12OC(C)=O (centres undefined)	inactive	–
CC(C)=C1C[C@@]2(C)C(=CC1=O)CC[C@@H](O)[C@@H]2C	inactive	–
CC(=O)OCC(Cc1ccccc1)NC(=O)C(Cc1ccccc1)NC(=O)c1ccccc1 (centres undefined)	inactive	–
CC1=C2C[C@H]3OC(=O)[C@H](O)[C@@]4(O)[C@@H](C)[C@@H](O)[C@H](O)C([C@@]2(C)[C@H](O)[C@@H](O)C1)[C@@]34C (some centres undefined)	inactive	–
COc1ccc(Oc2c(Cl)cnn(C3c4ccccc4-c4ccccc43)c2=O)cc1	inactive	–
O=C(OC1C=C(CO)C2C(OC3OC(CO)C(O)C(O)C3O)OC=CC12O)c1ccc(O)cc1 (centres undefined)	inactive	–
CC(C)=CCC[C@](C)(O[C@@H]1O[C@H](CO[C@@H]2OC[C@H](O)[C@H](O)[C@H]2O)[C@@H](O)[C@H](O)[C@H]1O)[C@H]1CC[C@]2(C)[C@@H]1[C@H](O)C[C@@H]1[C@@]3(C)CC[C@H](O[C@@H]4O[C@H](CO)[C@@H](O)[C@H](O)[C@H]4O[C@@H]4O[C@H](CO)[C@@H](O)[C@H](O)[C@H]4O)C(C)(C)[C@@H]3CC[C@]12C	inactive	–
C[C@@H]1O[C@@H](O[C@H]2[C@H](OC(=O)[C@]34CCC(C)(C)C[C@H]3C3=CCC5[C@@]6(C)CC[C@H](O[C@@H]7O[C@H](CO[C@@H]8OC[C@H](O)[C@H](O)[C@H]8O)[C@@H](O)[C@H](O)[C@H]7O)C(C)(C)C6CC[C@@]5(C)[C@]3(C)C[C@H]4O)OC[C@@H](O)[C@@H]2O)[C@H](O)[C@H](O[C@@H]2OC[C@](O)(CO)[C@H]2O)[C@H]1O[C@@H]1OC[C@H](O)[C@H](O[C@@H]2OC[C@@H](O)[C@H](O)[C@H]2O)[C@H]1O (some centres undefined)	–	-5.76% [at 19.1 µM]
C[C@]1(OC(=O)/C=C/c2ccc(O)cc2)C[C@@H](O)[C@]2(O)C=CO[C@@H](O[C@@H]3O[C@H](CO)[C@@H](O)[C@H](O)[C@H]3O)C12 (some centres undefined)	inactive	–

Compound	Potency	activity change, negative = inhibition
C=C1CC2C(C)(CCC(=O)O)C(C(C)(C)O)CCC2(C)C2(C(=O)OC)C(=O)C(C)(O)C(=O)C12C (centres undefined)	inactive	–
COc1cccc(C(=O)NCCNc2nc3cc(C)cc(C)c3cc2C#N)c1	inactive	–
CC(C)(OC1OC(CO)C(O)C(O)C1O)C1CCC(O)(CO)C2CC(=O)C(C)(O)C2C1 (centres undefined)	inactive	–
CC[C@H]1OC(=O)[C@H](C)C(=O)[C@H](C)[C@@H](OC2O[C@H](C)C[C@H](N(C)C)[C@H]2O)[C@@H](C)C[C@@H](C)C(=O)/C=C/[C@]1(C)O (some centres undefined)	inactive	–
CCc1cc(CC[C@]2(C3CCCC3)CC(O)=C(Cc3nc4nc(C)cc(C)n4n3)C(=O)O2)cc(CC)n1	inactive	–
CC(C)(CC(=O)N1CCCC1)NCC(=O)N1C[C@@H](F)C[C@H]1C#N	inactive	–
COc1cc([C@H]2OC[C@](O)(Cc3ccc(O[C@@H]4O[C@H](CO)[C@@H](O)[C@H](O)[C@H]4O)c(OC)c3)[C@@H]2CO)ccc1O	inactive	–
COC1OC(OC)C(O)(CCC2(C)C(C)CCC3(C)C2CC(O)C(O)C32CO2)C1O (centres undefined)	inactive	–
OC[C@@]1(O)CO[C@H](OC[C@H]2O[C@@H](OCCc3ccccc3)[C@H](O)[C@@H](O)[C@@H]2O)[C@@H]1O	inactive	–
Cc1c(NC(=O)N2CCOCC2)ccc2c1c1ccccc1n2C(C)C	inactive	–
COc1c2c(c(C)c3c1C(=O)OC3)OC1(C)CC(O)C34OC(O)(CCC3(C)C1C2)OC4(C)C (centres undefined)	inactive	–
COc1cc(O)cc(C)c1C(=O)OC1C(CO)OC(n2ccc(=O)[nH]c2=O)C1OC(C)=O (centres undefined)	inactive	–
CC(=O)/C=C/C1(O)C(C)=CC(=O)CC1(C)C (centres undefined)	inactive	–
COC1OC(O)C2(CCC3(O2)C(C)CC2OC(=O)C4(C)CCCC3(C)C24)C1O (centres undefined)	inactive	–
C=CC(C)(CCC=C(C)C)O[C@@H]1O[C@H](CO)[C@@H](O)[C@H](O)[C@H]1O (some centres undefined)	inactive	–
CC1(C)CC[C@]2(C(=O)O[C@@H]3O[C@H](CO)[C@@H](O)[C@H](O)[C@H]3O)CC[C@]3(C)C(=CCC4[C@@]5(C)C[C@@H](O)[C@H](O)[C@@](C)(CO)C5[C@H](O)C[C@]43C)C2C1 (some centres undefined)	inactive	–
COc1cc(/C=C/C(=O)O[C@H]2[C@H](O)[C@@H](CO)O[C@@]2(CO)O[C@H]2O[C@H](CO)[C@@H](O)[C@H](O)[C@H]2O)cc(OC)c1O	inactive	–
CN(C)C(=O)C(O)C(Cc1ccccc1)NC(=O)c1cc2cc(Cl)ccc2[nH]1 (centres undefined)	inactive	–
C/C(CO)=C1/CCC23COC(C2)C(O)(C(=O)O)CCC13 (centres undefined)	inactive	–
